PubChem BioAssay (Tox21)
Records with an inconclusive call do not appear. Entries that show only a call come without a potency. A number with no mark means an inactive call. Calls of active or inactive are those of the source. Calls come from the whole dose curve; as a rule, active = well fitted curve in the direction sought with a large enough effect in the repeat runs; inconclusive = weak or mixed curves; inactive = no such curve, though single readings can be large; an effect the other way counts as inactive or inconclusive.

Experiments:
[1] = molecular target: Nuclear receptor subfamily 1 group I member 2 (Rattus norvegicus) (UniProt Q9R1A7); experiment: Rat pregnane X receptor (rPXR) activation by small molecules, qHTS assay (AID 1346983); settings: rPXR luciferase reporter cells, One-Glo luminescence, 24 h; max activation: active compounds read high; note: nearly all actives have a fitted effect of over 20% in size
Sequence of Nuclear receptor subfamily 1 group I member 2 (Rattus norvegicus) (Q9R1A7 whole entry, looked up): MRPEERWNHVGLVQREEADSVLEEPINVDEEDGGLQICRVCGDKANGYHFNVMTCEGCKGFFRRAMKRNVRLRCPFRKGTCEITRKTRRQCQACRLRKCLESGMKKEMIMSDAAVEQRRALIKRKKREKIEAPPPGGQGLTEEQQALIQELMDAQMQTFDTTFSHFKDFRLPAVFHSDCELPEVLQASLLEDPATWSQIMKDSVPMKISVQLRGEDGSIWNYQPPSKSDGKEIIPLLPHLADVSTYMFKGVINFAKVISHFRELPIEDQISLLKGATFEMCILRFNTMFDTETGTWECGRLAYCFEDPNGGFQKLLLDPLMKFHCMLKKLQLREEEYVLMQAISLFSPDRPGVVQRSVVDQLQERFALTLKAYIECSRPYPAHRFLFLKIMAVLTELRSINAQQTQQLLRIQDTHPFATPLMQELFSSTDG
Outline: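 Cell-based rPXR luciferase reporter assay, 2,000 cells per well, rested 5hr at 37 C before compound addition in DMSO, then 24 hr at 37 C. One-Glo reagent was added and luminescence read after 30 min at room temperature.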

[2] = molecular target: Nuclear receptor subfamily 1 group I member 2 (Homo sapiens) (UniProt O75469); experiment: Human pregnane X receptor (PXR) activation by small molecules, qHTS assay (AID 1346985); settings: DPX-2 HepG2 CYP3A4-luciferase, 24 h; series mostly up to 38.3 µM; note: nearly all actives have a fitted effect of over 40% in size
Outline: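 DPX-2 cells (HepG2 co-transfected with a PXR response element and a CYP3A4-promoter luciferase construct) were seeded at 2,000 per well, rested 5 hr at 37C, then exposed to DMSO-dissolved compounds for 24 hr. Activation was read as luciferase luminescence.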

[3] = molecular target: Nuclear receptor subfamily 1 group I member 2 (Homo sapiens) (UniProt O75469); experiment: CYP3A4 induction through human pregnane X receptor (PXR) by small molecules, qHTS assay (AID 1346984); settings: DPX-2 HepG2 PXR, CYP3A4-luciferin luminescence, 24 h; series mostly up to 46.1 µM; note: nearly all actives have a fitted effect of over 40% in size
Outline: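 DPX-2 cells (HepG2 co-transfected with PXR and CYP3A4 promoter-luciferase) treated with compounds 24 h at 37C; luciferin-IPA CYP3A4 substrate 3uM final added for 3 h, then One-Glo; luminescence read. qHTS format.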

Row | Compound | max activation [1] [%] | Potency [2] | Potency [3]
1 | CC(C)(O/N=C(\C(=O)N[C@@H]1C(=O)N2C(C(=O)[O-])=C(C[n+]3ccccc3)CS[C@H]12)c1csc(N)n1)C(=O)O | 0.831 | inactive | 
2 | NC[C@@H]1CC[C@@H](N)[C@@H](O[C@H]2[C@H](O)[C@@H](O[C@H]3O[C@H](CO)[C@@H](O)[C@H](N)[C@H]3O)[C@H](N)C[C@@H]2N)O1 | -0.783 | inactive | inactive
3 | CC[C@H](C)C(=O)O[C@H]1CCC=C2C=C[C@H](C)[C@H](CC[C@@H]3C[C@@H](O)CC(=O)O3)[C@H]21 |  | inactive | inactive
